Test results reported in PubChem BioAssay AID1569 (National Center for Advancing Translational Sciences (NCATS), 2009).
Results filed as inconclusive are left out. Active and inactive are the calls of the source. Calls follow the shape of the dose curve; as a rule, active = well fitted inhibition curve with a large enough effect; inconclusive = small, poorly fitted or top-dose-only effect, or effect the other way, or another doubt; inactive = no such curve, though single readings can be large or run the other way.

Test: Confirmation Concentration-Response Assay for lipid storage modulators; also: nearly all actives have a fitted effect of over 80% in size
Settings: Drosophila S3 cells, lipid droplet BODIPY/CellTracker ratio, 18-24 h; series mostly up to 46.1 µM
How it was run: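 Cells at 5,000/well received compound as a titration plus oleic acid (added as 400 uM solution) and were incubated 18–24 h at 24 °C. BODIPY 493/503 lipid signal and CellTracker Red cell count were read by 488-nm laser-scanning cytometry. Activity was normalised to 20 uM Triacsin C.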
Potency is read from the fitted curve at half-maximal effect.

**Q.** For `Cc1cc(C(=O)NC2CCCc3c2cnn3-c2ccccc2F)nc(C)n1` (stereo not given), which Potency is on record?
**A.** 1.41 µM (active)

**Q.** Which Potency does the source give for `CCOC(=O)c1cc2c(ccn2-c2ccc(F)cc2)n1CC(=O)N(CC)CC` here?
**A.** 2.17 µM (active)

**Q.** For `CC(=O)N1CCN(C(=O)C2(NC(=O)Nc3ccc(C)cc3)CCCCC2)CC1`, which Potency is on record?
**A.** inactive

**Q.** Which Potency does the source give for `O=C1c2ccccc2C(=O)c2c(Nc3ccc(CCO)cc3)ccc(O)c21` here?
**A.** 25 µM (active)

**Q.** With `COCCCN1C(=O)c2ccc(C(=O)OCC(=O)NCc3ccccc3OC)cc2C1=O` as the compound, how does the Potency read?
**A.** inactive

**Q.** For `CC(C)(C)c1cc[n+](C2=C([O-])c3ccccc3C(=O)/C2=N\S(=O)(=O)c2cccs2)cc1`, which Potency is on record?
**A.** 28.1 µM (active)

**Q.** With `N#Cc1ccsc1NC(=O)CN1CCN(S(=O)(=O)c2ccccc2C(F)(F)F)CC1` as the compound, how does the Potency read?
**A.** 1.25 µM (active)

**Q.** With `COc1ccc(CCNC(=O)CC2SC(N)=NC2=O)cc1OC` (stereo not given) as the compound, how does the Potency read?
**A.** inactive

**Q.** With `CCOc1ccc(CCNC(=O)COC(=O)c2ccc(S(C)(=O)=O)cc2)cc1OCC` as the compound, how does the Potency read?
**A.** inactive

**Q.** With `O=C(Nc1ccc(S(=O)(=O)N2CCCCC2)cc1)c1ccc(CN2CCc3ccccc3C2)cc1` as the compound, how does the Potency read?
**A.** 7.91 µM (active)

**Q.** Which Potency does the source give for `Cc1cnc(NC(=O)CSc2ncc(-c3ccccc3)n2Cc2ccco2)s1` here?
**A.** inactive

**Q.** For `CCCCCCCCCCCCCCCC[n+]1cccc2ccccc21`, which Potency is on record?
**A.** 1.22 µM (active)

**Q.** Which Potency does the source give for `C[C@@H]1NS(=O)(=O)[C@H]2C[C@@H]3C=C[C@]2(O3)[C@H]1OC(=O)c1ccccc1Br` here?
**A.** inactive

**Q.** With `Cc1nn(C)c(C)c1CN(Cc1nc(CCC(C)C)no1)C(C)C` as the compound, how does the Potency read?
**A.** 12.5 µM (active)

**Q.** With `COc1ccccc1NC(=O)NC1(C(=O)N2CCC(C)CC2)CCCCC1` as the compound, how does the Potency read?
**A.** inactive

**Q.** For `CCCOc1ccc(Cc2c(Cl)nc(SC)nc2NC)cc1`, which Potency is on record?
**A.** 14.1 µM (active)

**Q.** With `Cc1ccccc1C(=O)N1CCC(C(=O)Nc2ccc(S(=O)(=O)N3CCCCC3)cc2)CC1` as the compound, how does the Potency read?
**A.** inactive

**Q.** Which Potency does the source give for `Cc1cc(N2CCCC2=O)cc(C)c1S(=O)(=O)NCCOc1ccc(C(C)(C)C)cc1` here?
**A.** 3.97 µM (active)

**Q.** For `COc1ccc(CCNC(=O)COc2ccc(S(=O)(=O)NCC(C)C)cc2Cl)cc1OC`, which Potency is on record?
**A.** inactive

**Q.** With `COc1ccc(CCNC(=O)Cn2cnc3c(cnn3-c3ccccc3Cl)c2=O)cc1OC` as the compound, how does the Potency read?
**A.** inactive

**Q.** For `COc1ccc(N=Nc2nc(-c3ccccc3)c(-c3ccccc3)[nH]2)cc1`, which Potency is on record?
**A.** 2.5 µM (active)

**Q.** Which Potency does the source give for `CCN(CC(=O)Nc1c(F)cccc1F)C(=O)CCCc1c[nH]c2ccccc12` here?
**A.** 0.628 µM (active)

**Q.** With `CN(C1=C(N2CCOCC2)C(=O)c2ccccc2C1=O)c1ccccc1` as the compound, how does the Potency read?
**A.** 6.28 µM (active)

**Q.** Which Potency does the source give for `CCOc1ccc(CCNC(=O)COC(=O)/C=C/c2ccc(OCC#N)c(OC)c2)cc1OCC` here?
**A.** 3.15 µM (active)

**Q.** With `O=C(Nc1cccc(S(=O)(=O)N2CCCCC2)c1)c1ccccc1NS(=O)(=O)c1ccc(F)cc1` as the compound, how does the Potency read?
**A.** 28.1 µM (active)

**Q.** With `Cc1cc(C)cc(-n2ncc3c2CCCC3NC(=O)c2csnn2)c1` (stereo not given) as the compound, how does the Potency read?
**A.** 0.0112 µM (active)

**Q.** With `Cc1cc(C(=O)O[C@H]2[C@H](Cc3ccccc3)NS(=O)(=O)[C@H]3C[C@@H]4C=C[C@]23O4)ccc1[N+](=O)[O-]` as the compound, how does the Potency read?
**A.** inactive

**Q.** With `CCOc1ccc(CCNC(=O)COC(=O)CCc2cc(OC)c(OC)c(OC)c2)cc1OCC` as the compound, how does the Potency read?
**A.** inactive

**Q.** Which Potency does the source give for `COCc1ccc(C(=O)NC(C)c2cnn(-c3ccccc3C)c2C)o1` (stereo not given) here?
**A.** 12.5 µM (active)

**Q.** With `CCOc1ccc(CCNC(=O)c2cc3sccc3n2CC)cc1OCC` as the compound, how does the Potency read?
**A.** 0.199 µM (active)

**Q.** Which Potency does the source give for `COc1ccc(CCNC(=O)[C@H](C)N2C(=O)N3CCc4c([nH]c5ccccc45)[C@@]3(C)C2=O)cc1OC` here?
**A.** 0.56 µM (active)

**Q.** With `CCOc1ccc(CCNC(=O)COC(=O)c2ccc3c(c2)OCCO3)cc1OCC` as the compound, how does the Potency read?
**A.** 1.41 µM (active)

**Q.** For `O=C(Nc1cccc(F)c1)NC1(C(=O)N2CCC(O)CC2)CCCCC1`, which Potency is on record?
**A.** inactive

**Q.** With `COc1ccc(CCNC(=O)CSc2nnc(-c3ccccc3)c3ccccc23)cc1OC` as the compound, how does the Potency read?
**A.** 4.45 µM (active)

**Q.** With `Cc1ccc(C(NC(=O)C2CCCCC2)c2c(O)ccc3ccccc23)cc1` (stereo not given) as the compound, how does the Potency read?
**A.** 17.7 µM (active)
